Compound activity from PubChem BioAssay.
In the library only some 8.2% were active in any assay of this set; here they are far more common.
MCF10A rereplic = induces DNA re-replication in MCF 10a normal breast cells; MCF 10A DNA re-replication, Hoechst nuclear intensity, 48 h; Potency, µM (highest dose often 46.1 µM), usual class: activators; hit rate 2.9% among 350,000; AID 624296; further: nearly all actives have a fitted effect of over 50% in size
ELG1 DNA repair = blocks ELG1-dependent DNA repair in HEK293T cells; HEK293T ELG1-luciferase reporter, luminescence, 16 h; DNA damage induced by 5-fluorouridine; Potency, µM (series often up to 46.1 µM), most hits filed as inhibitors; hit rate 2.3% among 330,000; AID 504467; further: nearly all actives have a fitted effect of over 55% in size
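Overnight (16 hr) co-exposure of 2,000 cells/well to 5-fluorouridine and compound at 37 °C preceded detection. Luciferase was quantified via ONE-Glo luminescence; loss of signal denotes inhibition.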
KB-3-1 cytotox = KB-3-1 parental cell cytotoxicity; hit rate 1.4% among 400,000; KB-3-1 viability, CellTiter-Glo ATP luminescence, 72 h; Potency, µM (doses to about 46.1 µM), hits mostly cytotoxic; AID 1347075; further: nearly all actives have a fitted effect of over 60% in size
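Cells are dispensed, compounds pinned in, plates held at 37 °C for 72 h, then CellTiter-Glo is added and luminescence read after 10 minutes. Cell line: parental KB-3-1 in phenol-red-free DMEM, 10% FBS.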
KB-V1 cytotox = KB-V1 MDR subline cytotoxicity; hit rate 3.4% among 400,000; Potency, µM (top dose mostly 46.1 µM), usual class: cytotoxic; KB-V1 MDR cells viability, CellTiter-Glo, 72 h; further: nearly all actives have a fitted effect of over 60% in size
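Cytotoxicity via CellTiter-Glo luminescence after 72 h compound exposure at 37 degrees C. Cells: drug-selected KB-V1 line, DMEM phenol-red free plus 10% FBS. Compounds tested at multiple concentrations; normalized data fitted to concentration-effect curves.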
SW480 rereplic = induces DNA re-replication in SW480 colon adenocarcinoma cells; hit rate 1.8% among 340,000; Potency, µM (titrated, usually from 46.1 µM), actives largely listed as activators; AID 624297; SW480 DNA re-replication, Hoechst DNA content imaging, 48 h; further: nearly all actives have a fitted effect of over 55% in size
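Per well, 250 cells were exposed to pinned compound for 48 hr. Nuclear DNA was visualised with Hoechst (40 min, 37 C) and total object intensity recorded by fluorescence scanning.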
A number is an active result; - = inactive; ? = inconclusive; . = not tested or not shown; [ ] = remark or other dose. The call rests on the fitted dose curve; in most records, active means well fitted curve in the direction sought with a large enough effect; inconclusive means small, poorly fitted or top-dose-only effect, or another doubt; inactive means no such curve, though single readings can be large; an effect the other way counts as inactive or inconclusive.

SMILES	MCF10A rereplic	ELG1 DNA repair	KB-3-1 cytotox	KB-V1 cytotox	SW480 rereplic
Cc1cc(C)c(S(=O)(=O)Nc2ccc3oc4c(c3c2)C(=O)CC(C)(C)C4)cc1C	.	.	-	-	.
Cc1cccnc1NC(=O)c1ccc(NS(=O)(=O)c2ccc3[nH]c(=O)[nH]c3c2)cc1	-	-	-	-	-
O=C(Nc1cccc(C(=O)N2CCCc3ccccc32)c1)c1ccccc1	14.6µM	-	?	20.6µM	?
Cc1cc(/C=C(\C#N)C(=O)N2CCOCC2)c(C)n1C1CCCC1	-	?	-	?	-
CC(C)OC(=O)CC(=O)CSc1nc2c(cc1C#N)CCC2	?	?	-	-	-
C=CCN(c1ccccc1)S(=O)(=O)c1cccc(C(=O)Nc2ccc(N3CCOCC3)cc2)c1	-	14.6µM	?	?	?
c1ncc2snnc2n1	.	.	-	-	.
O=C(N/N=C/c1ccccc1)c1ccc(CN2C(=O)c3cccc4cccc2c34)cc1	16µM	?	-	-	?
Cc1cc(OCCOCCNC(C)C)cc(C)c1Cl	-	-	?	?	-
Cc1ccc2nccc(/C=C/c3ccc(N(C)C)cc3)c2c1	.	.	?	18µM	.
CC(C)(C)c1ccc(-n2ncc3c2CCCC3NC(=O)CCCn2cncn2)cc1 (stereo not drawn)	-	-	-	-	-
COc1ccc2oc(C(=O)c3ccccc3)c(N)c2c1	15µM	?	-	-	?
CC/C(=N\NC(=O)c1c(-c2ccccc2)noc1C)c1ccc(C)o1	-	-	-	13µM	-
CN(C)S(=O)(=O)c1ccc(Cl)c(NC(=O)CSc2nc3c(cc2C#N)C(=O)CC(C)(C)C3)c1	2.9µM	-	-	-	?
CCCOc1ccc2oc(=O)c3c(c2c1)CCCN3C(=O)CN1CCN(c2ncccn2)CC1	-	-	-	-	-
O=C1NC[C@H](CCCCN2CCN(CCc3ccccc3)C(=O)C2=O)N(CCc2ccccc2)C1=O	.	.	-	-	.
Cc1cc(C)c2[nH]c(C(=O)Nc3ccc(F)cc3Br)cc2c1	-	-	-	-	-
O=C(CCS(=O)(=O)c1ccccc1)Nc1ccc(N2CCN(Cc3ccccc3)CC2)cc1	?	-	-	?	-
C/C(=N\NC(=O)c1c(Cl)c(C)nn1C)c1ccc(NC(=O)c2ccncc2)cc1	-	?	-	-	-
O=C(CCNC(=O)c1ccco1)Nc1ccc(F)c(Cl)c1	-	-	-	-	-
Cc1ccc2cccc(NC(=O)c3ccc(-c4cc(Cl)ccc4Cl)o3)c2n1	.	.	-	-	.
COc1ccc(CNc2ncnc3sccc23)cc1OC	-	?	?	16µM	-
COc1cc(/C=C2\SC(=Nc3ccccc3)NC2=O)cc(Cl)c1O	20.6µM	-	-	-	?
COc1cccc(N=Cc2c(O)c3ccccc3oc2=O)c1	-	-	-	?	-
O=C(Nc1cccc(-c2cn3cccnc3n2)c1)c1cc(Br)ccc1Cl	.	.	?	-	.
SMILES	MCF10A rereplic	ELG1 DNA repair	KB-3-1 cytotox	KB-V1 cytotox	SW480 rereplic
CCOc1ccc(NS(=O)(=O)c2cccc(C(=O)N3CCN(C/C=C/c4ccccc4)CC3)c2)cc1	?	.	18µM	6.5µM	-
O=C(CN1CCN(Cc2ccccc2)CC1)N/N=C/c1ccco1	-	-	-	-	-
C/C(=N/NC(=O)c1nnn(-c2nonc2N)c1-c1ccccc1)c1ccc2c(c1)OCO2	-	-	-	-	-
CCOC(=O)c1c(NC(=O)C(=O)N/N=C/c2ccccc2O)sc2c1CCCCC2	-	?	?	3.7µM	?
CCOc1ccccc1OCCn1ncc2ccc(OC)c(OC)c2c1=O	-	?	-	-	-
CCc1cccc(NC(=O)Cc2ccc(OC)c(OC)c2)c1	-	-	?	16.4µM	-
COc1ccc(-n2nnnc2/C=C/Nc2cc(C(F)(F)F)ccc2OC)cc1	-	-	-	-	-
CCOC(=O)c1sc2ncn(CC(=O)Nc3cc(C)on3)c(=O)c2c1C	-	-	-	-	-
COc1ccc(/C=N/NC(=O)c2ccccc2Cl)cc1CSc1nc2ccccc2s1	0.82µM	-	5.8µM	7.31µM	5.8µM
CCOC(=O)c1cc(-c2c(Cl)cccc2Cl)no1	-	13µM	-	-	-
Cc1cc(C)cc(NC(=O)C(=O)NCC(c2ccc3c(c2)OCO3)N2CCN(C)CC2)c1 (stereo not drawn)	.	.	-	-	.
COc1ccc(C2CC(c3cccs3)=NN2C(=O)CSc2nncn2C)cc1OC (stereo not drawn)	4.61µM	-	-	?	-
COc1ccc([N+](=O)[O-])cc1COc1cc(C)cc2oc(=O)cc(-c3ccccc3)c12	12µM	-	21µM	6.5µM	?
Cc1ccc2nc(N3C(=O)CNC3=S)sc2c1	18.4µM	?	?	?	?
CCSc1nnc(NC(=O)CSc2nccn2-c2cccc(C)c2)s1	-	-	-	16µM	-
C=CCc1cccc(/C=N/NC(=O)CNc2ccccc2)c1O	-	.	-	-	13µM
CC(=O)C1(O)C(C)CC2C3CCC4CC(O)CCC4(C)C3=CCC21C (stereo not drawn)	18µM	-	-	-	?
CC(=O)Nc1ccc(/C(C)=N/Nc2nc(Nc3ccccc3)nc(N3CCOCC3)n2)cc1	-	6.5µM	-	-	-
COc1ccc(C2C(=O)N(C3CCCCC3)CC(=O)N2C2CCCC2)cc1 (stereo not drawn)	-	-	-	2.6µM	-
O=C(c1ccc2c(c1)OCCO2)C1CCN(S(=O)(=O)c2ccccc2F)CC1	-	-	-	23.1µM	-
Cc1cc(=O)n(C)c(=O)n1CCCCCCOc1cccc([N+](=O)[O-])c1	-	?	?	7.3µM	-
Cc1cccc(-n2ncc3c(NCc4ccccc4)ncnc32)c1	6.51µM	?	3.26µM	6.51µM	16.4µM
O=C(NCc1ccccc1)C(c1ccccc1)N(Cc1ccc2c(c1)OCO2)C(=O)Cc1cccs1 (stereo not drawn)	?	16µM	-	13µM	-
COc1ccc(CCn2c(NN=C(C)C)nc3c2c(=O)[nH]c(=O)n3C)cc1	-	?	-	-	-
O=C1CNC(=S)N1c1nc2ccccc2s1	-	?	-	-	-
CC12CCC3c4cc(CN5CCOCC5)c(O)cc4CCC3C1CCC2=O (stereo not drawn)	?	.	?	-	-
O=C(Nc1nc(-c2ccccc2)cs1)c1ccc2c(=O)n3c(nc2c1)CCCCC3	18µM	3.7µM	?	?	-
O=C(CCc1ccccc1)Nc1cccc([S+](=O)([O-])Nc2ccccc2F)c1	.	.	-	-	.
CCOc1ccccc1NC(=O)CSc1nc2ccccc2nc1N1CCOCC1	-	?	?	-	-
